Experimental data from paper PMC7862700, “An all-to-all approach to the identification of sequence-specific readers for epigenetic DNA modifications on cytosine”.

Assays:
Test in all cases: DAPPL (digital affinity profiling via proximity ligation, sequencing); 10 mM Tris-HCl pH 7.5, 50 mM NaCl, 1 mM DTT, 4% glycerol, room temperature, 30 min; GST-TFs on glutathione beads, 16-mer random dsDNA library, 0.1% formaldehyde crosslink after washing; high values mean tight binding
[1] = biological target: T1, FLI1 (Homo sapiens, UniProt Q01543 1-452); conditions: protein: recombinant; tags: N-terminal GST; dsDNA, one strand shown
T1 sequence: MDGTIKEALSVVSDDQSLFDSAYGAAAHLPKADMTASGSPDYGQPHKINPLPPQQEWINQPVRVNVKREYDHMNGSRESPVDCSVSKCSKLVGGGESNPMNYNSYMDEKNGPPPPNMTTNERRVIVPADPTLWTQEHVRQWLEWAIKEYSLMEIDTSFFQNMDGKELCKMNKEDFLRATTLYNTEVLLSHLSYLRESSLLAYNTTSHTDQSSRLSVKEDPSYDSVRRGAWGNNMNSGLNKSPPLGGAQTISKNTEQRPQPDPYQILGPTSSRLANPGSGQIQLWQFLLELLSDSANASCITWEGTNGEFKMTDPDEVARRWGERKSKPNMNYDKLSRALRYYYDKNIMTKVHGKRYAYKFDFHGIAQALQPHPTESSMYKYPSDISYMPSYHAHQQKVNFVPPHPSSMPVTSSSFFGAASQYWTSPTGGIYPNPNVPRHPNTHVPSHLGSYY
In short: (§1)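 Each value of binding signal is a hexamer's read frequency for a factor divided by the same hexamer's frequency in the tag-only sample. Barcoded, bead-captured GST fusions of human transcription factors made in yeast were pooled with that sample and incubated with 200 nmole of a random double-stranded 16-mer DNA library in Tris/NaCl/DTT/glycerol buffer at room temperature for 30 min. Washing, 0.1% formaldehyde crosslinking, proximity ligation, PCR and Illumina NextSeq500 sequencing followed.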

[2] = biological target: T2, ELK1 (Homo sapiens, UniProt P19419 1-428); conditions: protein: recombinant; tags: N-terminal GST; dsDNA, one strand shown
T2 sequence: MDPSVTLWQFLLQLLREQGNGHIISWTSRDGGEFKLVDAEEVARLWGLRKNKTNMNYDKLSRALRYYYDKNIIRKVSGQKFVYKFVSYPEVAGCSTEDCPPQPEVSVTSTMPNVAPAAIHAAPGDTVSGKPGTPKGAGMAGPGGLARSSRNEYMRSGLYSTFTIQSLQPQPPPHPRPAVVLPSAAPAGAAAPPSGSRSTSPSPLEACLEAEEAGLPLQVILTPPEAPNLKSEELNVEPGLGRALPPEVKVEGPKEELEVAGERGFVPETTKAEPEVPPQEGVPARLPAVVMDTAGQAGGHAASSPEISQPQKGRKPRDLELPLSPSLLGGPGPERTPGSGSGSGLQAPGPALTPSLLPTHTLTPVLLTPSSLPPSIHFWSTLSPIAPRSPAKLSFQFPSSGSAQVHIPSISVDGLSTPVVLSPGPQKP
In short: as §1

[3] = biological target: T3, GABPA (Homo sapiens, UniProt Q06546 1-454); conditions: protein: recombinant; tags: N-terminal GST; dsDNA, one strand shown
T3 sequence: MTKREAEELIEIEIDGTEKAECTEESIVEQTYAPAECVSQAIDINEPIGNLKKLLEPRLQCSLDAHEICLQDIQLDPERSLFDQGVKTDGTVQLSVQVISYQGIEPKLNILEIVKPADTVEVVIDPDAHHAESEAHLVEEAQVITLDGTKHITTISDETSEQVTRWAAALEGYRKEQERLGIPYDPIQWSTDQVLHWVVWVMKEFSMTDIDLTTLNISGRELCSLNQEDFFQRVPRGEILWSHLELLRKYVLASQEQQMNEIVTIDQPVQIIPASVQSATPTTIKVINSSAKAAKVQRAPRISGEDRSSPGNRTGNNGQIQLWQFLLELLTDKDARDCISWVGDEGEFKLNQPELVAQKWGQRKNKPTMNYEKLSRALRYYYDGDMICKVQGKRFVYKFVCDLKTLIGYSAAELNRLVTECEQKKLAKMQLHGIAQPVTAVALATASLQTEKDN
In short: as §1

[4] = biological target: T4, ERG (Homo sapiens, UniProt P11308 1-479); conditions: protein: recombinant; tags: N-terminal GST; dsDNA, one strand shown
T4 sequence: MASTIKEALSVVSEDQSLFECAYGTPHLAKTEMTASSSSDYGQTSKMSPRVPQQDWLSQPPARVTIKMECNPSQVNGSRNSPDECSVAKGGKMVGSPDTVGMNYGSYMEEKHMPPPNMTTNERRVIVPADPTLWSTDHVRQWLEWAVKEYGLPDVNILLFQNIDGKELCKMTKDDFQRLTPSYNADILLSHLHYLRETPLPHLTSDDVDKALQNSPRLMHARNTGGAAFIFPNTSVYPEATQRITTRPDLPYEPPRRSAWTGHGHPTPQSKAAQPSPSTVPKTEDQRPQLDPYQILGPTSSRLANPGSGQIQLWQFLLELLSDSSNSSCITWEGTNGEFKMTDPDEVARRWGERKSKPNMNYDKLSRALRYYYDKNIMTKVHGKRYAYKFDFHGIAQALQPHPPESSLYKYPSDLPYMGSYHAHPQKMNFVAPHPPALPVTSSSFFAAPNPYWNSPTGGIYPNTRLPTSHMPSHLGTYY
In short: as §1

[5] = biological target: ELF1 (Homo sapiens, UniProt P32519 1-619); conditions: protein: recombinant; tags: N-terminal GST; dsDNA, one strand shown
In short: as §1

[6] = biological target: T5, EHF (Homo sapiens, UniProt Q9NZC4 1-300); conditions: protein: recombinant; tags: N-terminal GST; dsDNA, one strand shown
T5 sequence: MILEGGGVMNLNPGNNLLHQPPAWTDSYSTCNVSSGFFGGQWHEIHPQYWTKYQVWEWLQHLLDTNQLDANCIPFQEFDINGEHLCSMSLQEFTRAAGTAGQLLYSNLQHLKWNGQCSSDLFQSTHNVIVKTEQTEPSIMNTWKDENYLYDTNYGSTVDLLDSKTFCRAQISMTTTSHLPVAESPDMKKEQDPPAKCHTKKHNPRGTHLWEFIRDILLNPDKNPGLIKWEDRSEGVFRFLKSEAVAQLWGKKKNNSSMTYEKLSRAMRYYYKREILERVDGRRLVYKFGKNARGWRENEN
In short: as §1

[7] = biological target: SPI1 (Homo sapiens, UniProt P17947 1-270); conditions: protein: recombinant; tags: N-terminal GST; dsDNA, one strand shown
In short: as §1

[8] = biological target: SPIB (Homo sapiens, UniProt Q01892 1-262); conditions: protein: recombinant; tags: N-terminal GST; dsDNA, one strand shown
In short: as §1

[9] = biological target: T6, ELK3 (Homo sapiens, UniProt P41970 1-407); conditions: protein: recombinant; tags: N-terminal GST; dsDNA, one strand shown
T6 sequence: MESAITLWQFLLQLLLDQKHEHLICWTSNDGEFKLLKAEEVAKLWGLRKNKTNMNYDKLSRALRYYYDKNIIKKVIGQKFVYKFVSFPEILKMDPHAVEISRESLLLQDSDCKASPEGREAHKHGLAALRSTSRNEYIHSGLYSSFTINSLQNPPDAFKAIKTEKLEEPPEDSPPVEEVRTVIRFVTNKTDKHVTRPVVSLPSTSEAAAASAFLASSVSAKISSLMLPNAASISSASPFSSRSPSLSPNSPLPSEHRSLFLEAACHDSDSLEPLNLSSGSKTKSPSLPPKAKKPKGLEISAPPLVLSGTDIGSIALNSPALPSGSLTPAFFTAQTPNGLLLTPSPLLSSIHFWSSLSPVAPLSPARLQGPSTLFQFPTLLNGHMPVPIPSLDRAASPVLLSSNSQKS
In short: as §1

[10] = biological target: T7, FEV (Homo sapiens, UniProt Q99581 1-238); conditions: protein: recombinant; tags: N-terminal GST; dsDNA, one strand shown
T7 sequence: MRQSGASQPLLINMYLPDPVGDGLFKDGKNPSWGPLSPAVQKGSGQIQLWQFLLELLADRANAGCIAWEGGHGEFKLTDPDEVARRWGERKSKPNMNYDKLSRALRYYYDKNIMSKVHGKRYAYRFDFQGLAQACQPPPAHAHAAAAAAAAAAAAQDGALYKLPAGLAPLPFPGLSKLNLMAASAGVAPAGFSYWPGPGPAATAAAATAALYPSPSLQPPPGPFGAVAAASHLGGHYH
In short: as §1

[11] = biological target: ETV5 (Homo sapiens, UniProt P41161 1-510); conditions: protein: recombinant; tags: N-terminal GST; dsDNA, one strand shown
In short: as §1

[12] = biological target: HSF1 (Homo sapiens, UniProt Q00613 1-529); conditions: protein: recombinant; tags: N-terminal GST; chain copies: 3; dsDNA, one strand shown
In short: as §1

[13] = biological target: T8, SPIC (Homo sapiens, UniProt Q8N5J4 1-248); conditions: protein: recombinant; tags: N-terminal GST; dsDNA, one strand shown
T8 sequence: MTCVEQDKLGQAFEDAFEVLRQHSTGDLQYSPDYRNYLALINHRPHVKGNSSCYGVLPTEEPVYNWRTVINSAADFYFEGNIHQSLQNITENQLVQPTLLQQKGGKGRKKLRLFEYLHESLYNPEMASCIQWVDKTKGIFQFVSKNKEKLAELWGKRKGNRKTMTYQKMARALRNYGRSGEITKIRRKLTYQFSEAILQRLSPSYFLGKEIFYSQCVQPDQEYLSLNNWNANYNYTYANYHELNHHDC
In short: as §1

[14] = biological target: ELF4 (Homo sapiens, UniProt Q99607 1-663); conditions: protein: recombinant; tags: N-terminal GST; dsDNA, one strand shown
In short: as §1

[15] = biological target: T9, ELK4 (Homo sapiens, UniProt P28324-2 1-405); conditions: protein: recombinant; tags: N-terminal GST; dsDNA, one strand shown
T9 sequence: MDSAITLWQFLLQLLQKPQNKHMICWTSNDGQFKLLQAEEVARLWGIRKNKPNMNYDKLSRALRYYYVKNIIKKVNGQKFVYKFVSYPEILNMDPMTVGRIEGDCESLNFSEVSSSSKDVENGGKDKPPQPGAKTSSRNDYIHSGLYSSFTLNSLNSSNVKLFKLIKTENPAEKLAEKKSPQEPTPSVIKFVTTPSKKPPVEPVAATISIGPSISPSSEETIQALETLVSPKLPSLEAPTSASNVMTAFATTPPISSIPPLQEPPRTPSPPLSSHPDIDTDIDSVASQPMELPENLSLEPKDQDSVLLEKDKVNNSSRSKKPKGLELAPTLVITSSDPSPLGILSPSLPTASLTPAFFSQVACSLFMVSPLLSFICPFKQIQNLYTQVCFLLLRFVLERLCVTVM
In short: as §1

[16] = biological target: T10, ETV2 (Homo sapiens, UniProt O00321 1-342); conditions: protein: recombinant; tags: N-terminal GST; dsDNA, one strand shown
T10 sequence: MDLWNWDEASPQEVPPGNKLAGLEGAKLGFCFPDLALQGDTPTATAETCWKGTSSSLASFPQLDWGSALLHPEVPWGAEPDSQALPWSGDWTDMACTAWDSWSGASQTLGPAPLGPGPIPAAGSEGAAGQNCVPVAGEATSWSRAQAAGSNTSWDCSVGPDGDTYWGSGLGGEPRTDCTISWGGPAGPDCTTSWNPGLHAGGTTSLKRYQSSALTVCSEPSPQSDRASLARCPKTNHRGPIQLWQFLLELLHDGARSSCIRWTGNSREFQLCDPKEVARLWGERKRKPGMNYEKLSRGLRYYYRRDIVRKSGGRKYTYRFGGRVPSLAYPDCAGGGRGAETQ
In short: as §1

[17] = biological target: T11, ELF3 (Homo sapiens, UniProt P78545 1-371); conditions: protein: recombinant; tags: N-terminal GST; dsDNA, one strand shown
T11 sequence: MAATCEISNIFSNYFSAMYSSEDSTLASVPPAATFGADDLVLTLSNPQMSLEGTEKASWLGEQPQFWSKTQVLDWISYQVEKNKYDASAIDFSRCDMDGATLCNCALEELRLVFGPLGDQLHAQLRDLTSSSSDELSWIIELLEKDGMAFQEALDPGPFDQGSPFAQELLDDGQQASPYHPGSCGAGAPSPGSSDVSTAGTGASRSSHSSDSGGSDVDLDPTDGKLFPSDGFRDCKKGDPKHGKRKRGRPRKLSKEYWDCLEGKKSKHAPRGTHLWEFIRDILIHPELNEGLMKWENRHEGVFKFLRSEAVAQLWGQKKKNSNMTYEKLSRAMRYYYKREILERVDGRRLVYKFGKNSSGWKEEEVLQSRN
In short: as §1

[18] = biological target: CRX (Homo sapiens, UniProt O43186 1-299); conditions: protein: recombinant; tags: N-terminal GST; dsDNA, one strand shown
In short: as §1

[19] = biological target: ETV1 (Homo sapiens, UniProt P50549 1-477); conditions: protein: recombinant; tags: N-terminal GST; dsDNA, one strand shown
In short: as §1

Sequence of ETV5 (P41161 whole entry): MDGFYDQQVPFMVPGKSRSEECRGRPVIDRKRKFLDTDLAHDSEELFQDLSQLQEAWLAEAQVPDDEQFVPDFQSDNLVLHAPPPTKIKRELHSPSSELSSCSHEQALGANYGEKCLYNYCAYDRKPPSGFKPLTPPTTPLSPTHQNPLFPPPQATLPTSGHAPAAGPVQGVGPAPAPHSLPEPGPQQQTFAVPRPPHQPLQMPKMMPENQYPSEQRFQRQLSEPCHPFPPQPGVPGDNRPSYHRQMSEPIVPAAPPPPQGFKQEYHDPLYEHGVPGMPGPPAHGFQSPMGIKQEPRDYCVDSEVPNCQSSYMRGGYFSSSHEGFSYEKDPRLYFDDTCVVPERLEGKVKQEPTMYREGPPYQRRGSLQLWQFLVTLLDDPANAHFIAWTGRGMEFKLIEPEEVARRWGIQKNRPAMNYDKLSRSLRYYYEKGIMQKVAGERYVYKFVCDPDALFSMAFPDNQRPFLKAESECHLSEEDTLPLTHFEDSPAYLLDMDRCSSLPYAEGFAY
Sequence of HSF1 (Q00613 whole entry): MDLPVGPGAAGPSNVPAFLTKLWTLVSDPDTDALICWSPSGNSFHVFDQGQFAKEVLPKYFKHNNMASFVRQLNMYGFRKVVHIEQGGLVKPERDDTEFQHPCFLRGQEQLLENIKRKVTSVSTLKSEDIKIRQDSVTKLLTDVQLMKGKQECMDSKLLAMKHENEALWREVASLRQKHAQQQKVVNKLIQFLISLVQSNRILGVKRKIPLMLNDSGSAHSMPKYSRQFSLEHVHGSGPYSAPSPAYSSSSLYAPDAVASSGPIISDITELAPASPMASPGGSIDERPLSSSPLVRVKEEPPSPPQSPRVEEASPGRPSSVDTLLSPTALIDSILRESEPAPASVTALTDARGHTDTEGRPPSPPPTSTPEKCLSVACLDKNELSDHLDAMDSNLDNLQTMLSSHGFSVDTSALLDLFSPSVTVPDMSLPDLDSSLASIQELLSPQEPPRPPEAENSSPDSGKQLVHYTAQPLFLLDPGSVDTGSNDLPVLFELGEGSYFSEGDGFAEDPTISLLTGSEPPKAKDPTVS
Sequence of ELF1 (P32519 whole entry): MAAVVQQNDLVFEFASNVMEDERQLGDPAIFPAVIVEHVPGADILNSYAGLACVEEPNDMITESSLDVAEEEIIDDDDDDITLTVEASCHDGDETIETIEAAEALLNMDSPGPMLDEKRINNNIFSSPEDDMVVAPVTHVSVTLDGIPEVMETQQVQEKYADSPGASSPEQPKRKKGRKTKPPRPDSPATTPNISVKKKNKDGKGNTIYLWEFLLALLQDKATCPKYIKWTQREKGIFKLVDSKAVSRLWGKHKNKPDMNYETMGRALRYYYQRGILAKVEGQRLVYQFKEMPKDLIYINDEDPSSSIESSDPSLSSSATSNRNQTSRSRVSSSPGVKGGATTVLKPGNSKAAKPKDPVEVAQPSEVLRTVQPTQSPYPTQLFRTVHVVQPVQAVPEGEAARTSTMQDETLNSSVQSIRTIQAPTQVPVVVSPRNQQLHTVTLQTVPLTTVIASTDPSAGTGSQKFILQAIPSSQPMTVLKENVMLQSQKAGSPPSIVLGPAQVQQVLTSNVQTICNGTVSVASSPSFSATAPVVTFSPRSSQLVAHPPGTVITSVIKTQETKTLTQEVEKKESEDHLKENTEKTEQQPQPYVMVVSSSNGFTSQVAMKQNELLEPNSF
Sequence of ELF4 (Q99607 whole entry): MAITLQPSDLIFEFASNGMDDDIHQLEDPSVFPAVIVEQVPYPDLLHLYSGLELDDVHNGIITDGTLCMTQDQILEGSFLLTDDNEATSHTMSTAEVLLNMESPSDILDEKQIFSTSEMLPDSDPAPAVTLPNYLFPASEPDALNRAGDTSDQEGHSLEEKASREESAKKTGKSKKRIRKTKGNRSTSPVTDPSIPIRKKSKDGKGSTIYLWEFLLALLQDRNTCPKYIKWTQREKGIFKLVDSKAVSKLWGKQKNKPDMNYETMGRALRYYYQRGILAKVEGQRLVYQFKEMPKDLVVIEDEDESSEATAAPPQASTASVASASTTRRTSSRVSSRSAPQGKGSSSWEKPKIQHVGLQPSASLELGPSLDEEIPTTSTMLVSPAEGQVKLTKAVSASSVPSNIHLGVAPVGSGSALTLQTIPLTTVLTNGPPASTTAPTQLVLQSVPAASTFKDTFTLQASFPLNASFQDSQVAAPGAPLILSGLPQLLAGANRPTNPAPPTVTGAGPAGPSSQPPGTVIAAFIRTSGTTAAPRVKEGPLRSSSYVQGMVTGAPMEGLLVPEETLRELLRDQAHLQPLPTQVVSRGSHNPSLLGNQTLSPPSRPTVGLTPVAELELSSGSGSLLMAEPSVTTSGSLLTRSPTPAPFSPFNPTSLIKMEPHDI
Sequence of SPIB (Q01892 whole entry): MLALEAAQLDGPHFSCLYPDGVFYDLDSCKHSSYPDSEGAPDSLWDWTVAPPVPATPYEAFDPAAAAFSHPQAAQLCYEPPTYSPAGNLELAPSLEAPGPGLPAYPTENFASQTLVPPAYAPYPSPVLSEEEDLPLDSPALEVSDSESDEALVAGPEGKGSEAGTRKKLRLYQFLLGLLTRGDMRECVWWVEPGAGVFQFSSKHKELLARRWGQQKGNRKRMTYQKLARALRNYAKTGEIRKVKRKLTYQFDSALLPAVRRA
Sequence of CRX (O43186 whole entry): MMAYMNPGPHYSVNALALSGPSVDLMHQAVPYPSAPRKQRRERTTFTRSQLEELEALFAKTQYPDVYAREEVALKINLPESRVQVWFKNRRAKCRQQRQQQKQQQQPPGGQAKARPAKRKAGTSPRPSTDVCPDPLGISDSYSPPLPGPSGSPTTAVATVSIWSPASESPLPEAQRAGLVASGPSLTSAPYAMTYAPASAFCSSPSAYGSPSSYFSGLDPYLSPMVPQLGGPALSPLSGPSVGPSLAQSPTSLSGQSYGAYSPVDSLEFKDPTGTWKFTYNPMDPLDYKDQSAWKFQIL
Sequence of ETV1 (P50549 whole entry): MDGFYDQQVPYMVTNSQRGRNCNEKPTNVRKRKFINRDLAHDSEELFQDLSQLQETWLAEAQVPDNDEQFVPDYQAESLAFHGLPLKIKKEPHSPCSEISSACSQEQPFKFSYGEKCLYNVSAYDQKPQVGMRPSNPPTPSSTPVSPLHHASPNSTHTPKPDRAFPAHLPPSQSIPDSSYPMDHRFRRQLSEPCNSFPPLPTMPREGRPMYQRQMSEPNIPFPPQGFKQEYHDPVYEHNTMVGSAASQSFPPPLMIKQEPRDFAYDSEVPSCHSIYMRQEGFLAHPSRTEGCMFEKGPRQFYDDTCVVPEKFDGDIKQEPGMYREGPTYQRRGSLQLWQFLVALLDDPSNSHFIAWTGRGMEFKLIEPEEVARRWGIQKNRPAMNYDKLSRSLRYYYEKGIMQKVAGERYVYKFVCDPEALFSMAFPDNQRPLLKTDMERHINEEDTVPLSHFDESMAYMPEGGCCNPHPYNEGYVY

For TCCTGT, the binding signal [1] was 1.8 fold enrichment (6-mer frequency, TF over GST control), the binding signal [2] was 1.72 fold enrichment (6-mer frequency, TF over GST control) and the binding signal [3] was 1.69 fold enrichment (6-mer frequency, TF over GST control). For the same sequence, the binding signal [4] was 1.94 fold enrichment (6-mer frequency, TF over GST control), the binding signal [5] was 1.71 fold enrichment (6-mer frequency, TF over GST control) and the binding signal [6] was 1.67 fold enrichment (6-mer frequency, TF over GST control). For the same sequence, the binding signal [7] was 1.99 fold enrichment (6-mer frequency, TF over GST control), the binding signal [8] was 1.88 fold enrichment (6-mer frequency, TF over GST control) and the binding signal [9] was 1.88 fold enrichment (6-mer frequency, TF over GST control). For the same sequence, the binding signal [10] was 1.85 fold enrichment (6-mer frequency, TF over GST control), the binding signal [11] was 2.04 fold enrichment (6-mer frequency, TF over GST control) and the binding signal [12] was 1.14 fold enrichment (6-mer frequency, TF over GST control). The binding signal [13] was 1.87 fold enrichment (6-mer frequency, TF over GST control), the binding signal [14] was 1.65 fold enrichment (6-mer frequency, TF over GST control) and the binding signal [15] was 1.56 fold enrichment (6-mer frequency, TF over GST control). For the same sequence, the binding signal [16] was 1.71 fold enrichment (6-mer frequency, TF over GST control), the binding signal [17] was 1.78 fold enrichment (6-mer frequency, TF over GST control) and the binding signal [18] was 1.16 fold enrichment (6-mer frequency, TF over GST control). The binding signal [19] was 1.89 fold enrichment (6-mer frequency, TF over GST control).
